Data taken from PubChem BioAssay AID1347170 (National Center for Advancing Translational Sciences (NCATS), 2019).
Records with an inconclusive call do not appear. Values without a mark were called inactive. Calls follow the shape of the dose curve; as a rule, active = well fitted cell-killing curve with a large enough effect; inconclusive = small, poorly fitted or top-dose-only effect, or another doubt; inactive = flat fitted curve, though single readings scatter.

Assay: Vero cells viability counterscreen for qRT-PCR qHTS assay of selected Zika virus inhibitors
Conditions: CellTiter-Glo ATP luminescence, 24 h; series mostly up to 41.8 µM; activity change, negative = cytotoxicity: at the top concentration
Text: Assay Submitters (PI): Avindra Nath, Ph.D., National Institute of Neurological Disorders and Stroke (NINDS), Bethesda, MD Radhakrishnan Padmanabhan, Ph.D., Georgetown University (GU), Washington D.C. Zika Virus causes congenital defects, including microcephaly and is associated with Guillain-Barre syndrome, eningoencephalitis and myelitis in infected adult. […] Using a target-based approach, we hope to establish a screening paradigm to uncover novel, cell-active NS2B-NS3 protease (Zika Virus) specific inhibitors from NCATS' collection of small molecules using qHTS. […] Four assay panel was created to identify potential Zika Virus inhibitors. Namely, (1) GU unlinked NS2B-NS3 AMC tagged protease qHTS, (2) GU unlinked NS2B-NS3 Rhodamine tagged protease qHTS, (3) NINDS linked NS2B-NS3 AMC tagged protease qHTS, (4) NINDS linked NS2B-NS3 Rhodamine tagged protease qHTS. Inhibitors of the Zika virus primary screens are confirmed using qRT-PCR secondary assays, mCherry orthogonal assay, and Vero cells viability counterscreen. Cytotoxic compounds identified in the Vero cell viability counterscreen were excluded from the list of potential Zika virus inhibitors. Early Translation Branch (ETB) National Center for Advancing Translational Sciences (NCATS), Rockville, MD National Institute of Health (NIH), Bethesda, Maryland
Vero Cell Viability Assay: Vero cell cytotoxicity was determined using a luminescent readout with CellTiter Glo reagent (Promega, Madison, WI), which is based on measuring the ATP content within cells. Briefly, 4 uL of Vero cells at 2.5 x 10^5 cells/mL in DMEM containing 4% FBS were dispensed into 1536-well solid bottom tissue treated white plate using a Multidrop Combi dispenser (Thermo Scientific). Plates were incubated at 37 degrees C, 95% humidity, and 5% CO2 overnight to allow for cell attachment. Compounds were dissolved in DMSO at different concentrations and transferred via pintool (Wako Automation), for a final concentration of 57 uM - 0.029 uM. Plates were again incubated for 24 hours, followed by a 2 uL addition of CellTiter Glo. Finally, plates were incubated for 30 minutes at 37 degrees C and 5% CO2 before being read on a ViewLux (Perkin Elmer) for luminescence.

Row | Compound | activity change, negative = cytotoxicity
1 | CCCCCOc1cc2c(cc1-c1cc(/C=C/C(=O)O)ccc1O)C(C)(C)CCC2(C)C | -8.19%
2 | C[C@]12CC[C@@H]3c4ccc(OC(=O)N(CCCl)CCCl)cc4CC[C@H]3[C@@H]1CC[C@@H]2O | 1.61%
3 | O=C(Nc1ccc(Br)cc1)c1cc(Br)cc(Br)c1O | -2.96% [at 31.5 µM]
4 | CN(C)[C@@H]1C(=O)C(C(N)=O)=C(O)[C@@]2(O)C(=O)C3=C(O)c4c(O)ccc(Cl)c4[C@@](C)(O)[C@H]3C[C@@H]12 | -4.34%
5 | Oc1c(Cl)c(Cl)c(Cl)c(Cl)c1Cl | -6.7%
6 | CN(C)[C@@H]1C(=O)C(C(N)=O)=C(O)[C@@]2(O)C(=O)C3=C(O)c4c(O)cccc4[C@@](C)(O)[C@H]3C[C@@H]12 | -3.72%
7 | Cc1cc(SCc2sc(-c3ccc(C(F)(F)F)c(F)c3)nc2C)ccc1OCC(=O)O | -17.4% [at 83.7 µM]
8 | CC(=O)c1c(O)c(C)c(O)c(Cc2c(O)c3c(c(C(=O)/C=C/c4ccccc4)c2O)OC(C)(C)C=C3)c1O | 7.22%
9 | O=C1OC(c2ccc(O)c(S(=O)(=O)O)c2)(c2ccc(O)c(S(=O)(=O)O)c2)c2c(Br)c(Br)c(Br)c(Br)c21 | -4.94% [at 31.5 µM]
